What all share (assay): DAPPL (digital affinity profiling via proximity ligation, sequencing); 10 mM Tris-HCl pH 7.5, 50 mM NaCl, 1 mM DTT, 4% glycerol, room temperature, 30 min; GST-TFs on glutathione beads, 16-mer random dsDNA library, 0.1% formaldehyde crosslink after washing; high values mean tight binding
One assay deals with T1, FLI1 (Homo sapiens, UniProt Q01543 1-452).
T1 sequence: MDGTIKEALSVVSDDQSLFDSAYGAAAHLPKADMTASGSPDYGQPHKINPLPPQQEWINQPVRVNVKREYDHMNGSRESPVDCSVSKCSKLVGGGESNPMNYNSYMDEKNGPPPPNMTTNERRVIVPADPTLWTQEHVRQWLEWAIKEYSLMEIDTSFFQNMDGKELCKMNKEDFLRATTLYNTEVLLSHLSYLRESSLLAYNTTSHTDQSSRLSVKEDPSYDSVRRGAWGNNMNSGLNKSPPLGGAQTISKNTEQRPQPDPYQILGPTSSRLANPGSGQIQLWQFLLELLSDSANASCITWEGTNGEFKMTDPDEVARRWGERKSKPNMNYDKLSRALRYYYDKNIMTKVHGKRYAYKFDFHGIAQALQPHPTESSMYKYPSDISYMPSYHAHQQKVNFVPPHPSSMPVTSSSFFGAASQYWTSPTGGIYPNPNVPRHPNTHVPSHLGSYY
To be noted: protein: recombinant; tags: N-terminal GST; dsDNA, one strand shown. Put shortly:
(§1)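 Sequencing on an Illumina NextSeq500 followed washing, crosslinking with 0.1% formaldehyde, proximity ligation (BsaI/T4 ligase, 1 h, 37 °C) and PCR amplification of pools that had been incubated for 30 min at room temperature with 200 nmole of a random double-stranded 16-mer DNA library in Tris/NaCl/DTT/glycerol buffer. Each pool held DNA-barcoded human transcription factors, expressed in yeast as GST fusions and captured on glutathione beads, plus a tag-only sample. Binding signal is a hexamer's read frequency for a factor divided by its frequency in the tag-only sample.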

For another assay, the target named is T2, ELK1 (Homo sapiens, UniProt P19419 1-428).
T2 sequence: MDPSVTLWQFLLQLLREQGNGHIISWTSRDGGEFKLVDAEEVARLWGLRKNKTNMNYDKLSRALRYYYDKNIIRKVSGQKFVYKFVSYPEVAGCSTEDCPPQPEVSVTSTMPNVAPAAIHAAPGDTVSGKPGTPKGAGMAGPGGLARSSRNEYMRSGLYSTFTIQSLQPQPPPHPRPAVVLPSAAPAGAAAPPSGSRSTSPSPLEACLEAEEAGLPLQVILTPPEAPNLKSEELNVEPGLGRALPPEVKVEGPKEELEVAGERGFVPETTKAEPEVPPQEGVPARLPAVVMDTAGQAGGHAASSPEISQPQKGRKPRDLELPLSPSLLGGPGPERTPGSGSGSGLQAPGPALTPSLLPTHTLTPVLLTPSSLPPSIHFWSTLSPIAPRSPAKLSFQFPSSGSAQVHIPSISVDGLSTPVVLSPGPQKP
To be noted: protein: recombinant; tags: N-terminal GST; dsDNA, one strand shown. In short, it runs like this: as §1

The target in a further assay is T3, GABPA (Homo sapiens, UniProt Q06546 1-454).
T3 sequence: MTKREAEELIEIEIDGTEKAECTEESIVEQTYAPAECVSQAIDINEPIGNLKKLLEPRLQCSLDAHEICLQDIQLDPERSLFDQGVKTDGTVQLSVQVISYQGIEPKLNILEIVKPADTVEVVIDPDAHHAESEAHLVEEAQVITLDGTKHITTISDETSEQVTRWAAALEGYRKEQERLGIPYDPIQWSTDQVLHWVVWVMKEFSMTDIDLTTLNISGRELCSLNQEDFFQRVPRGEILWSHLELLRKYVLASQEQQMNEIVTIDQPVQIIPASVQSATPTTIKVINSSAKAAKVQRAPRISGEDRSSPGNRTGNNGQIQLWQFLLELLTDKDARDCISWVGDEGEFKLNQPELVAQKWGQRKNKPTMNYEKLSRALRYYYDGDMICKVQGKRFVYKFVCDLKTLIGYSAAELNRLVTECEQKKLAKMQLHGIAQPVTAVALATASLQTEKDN
To be noted: protein: recombinant; tags: N-terminal GST; dsDNA, one strand shown. In short, it runs like this: as §1

The next assay deals with T4, ERG (Homo sapiens, UniProt P11308 1-479).
T4 sequence: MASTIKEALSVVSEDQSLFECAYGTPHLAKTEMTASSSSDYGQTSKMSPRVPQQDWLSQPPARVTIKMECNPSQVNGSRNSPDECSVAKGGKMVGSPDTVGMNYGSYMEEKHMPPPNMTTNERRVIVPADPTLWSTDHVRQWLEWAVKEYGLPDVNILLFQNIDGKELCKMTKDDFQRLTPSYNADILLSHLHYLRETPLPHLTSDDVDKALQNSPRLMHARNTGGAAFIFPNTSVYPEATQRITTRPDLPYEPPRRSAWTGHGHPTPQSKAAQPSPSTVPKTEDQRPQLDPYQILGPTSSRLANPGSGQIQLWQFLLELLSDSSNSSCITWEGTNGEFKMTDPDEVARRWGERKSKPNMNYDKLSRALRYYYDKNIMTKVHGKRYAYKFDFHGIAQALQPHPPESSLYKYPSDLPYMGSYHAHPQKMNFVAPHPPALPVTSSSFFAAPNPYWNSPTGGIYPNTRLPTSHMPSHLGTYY
Particulars: protein: recombinant; tags: N-terminal GST; dsDNA, one strand shown. Put shortly: as §1

Another assay deals with ELF1 (Homo sapiens, UniProt P32519 1-619). Particulars: protein: recombinant; tags: N-terminal GST; dsDNA, one strand shown. In short, it runs like this:
as §1

Another assay deals with T5, EHF (Homo sapiens, UniProt Q9NZC4 1-300).
T5 sequence: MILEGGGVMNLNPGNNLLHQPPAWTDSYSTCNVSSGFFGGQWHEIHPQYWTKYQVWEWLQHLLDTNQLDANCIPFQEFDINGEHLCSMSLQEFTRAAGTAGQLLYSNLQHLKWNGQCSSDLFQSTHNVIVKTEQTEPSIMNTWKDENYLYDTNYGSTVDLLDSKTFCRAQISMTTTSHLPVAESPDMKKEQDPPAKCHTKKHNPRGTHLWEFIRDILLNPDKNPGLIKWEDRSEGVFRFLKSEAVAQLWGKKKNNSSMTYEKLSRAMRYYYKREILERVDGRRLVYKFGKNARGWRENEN
To be noted: protein: recombinant; tags: N-terminal GST; dsDNA, one strand shown. In short, it runs like this:
as §1

In another assay the target is SPI1 (Homo sapiens, UniProt P17947 1-270). To be noted: protein: recombinant; tags: N-terminal GST; dsDNA, one strand shown. In short, it runs like this: as §1
The next assay has as its target SPIB (Homo sapiens, UniProt Q01892 1-262). To be noted: protein: recombinant; tags: N-terminal GST; dsDNA, one strand shown. Put shortly: as §1
Another assay concerns the target T6, ELK3 (Homo sapiens, UniProt P41970 1-407).
T6 sequence: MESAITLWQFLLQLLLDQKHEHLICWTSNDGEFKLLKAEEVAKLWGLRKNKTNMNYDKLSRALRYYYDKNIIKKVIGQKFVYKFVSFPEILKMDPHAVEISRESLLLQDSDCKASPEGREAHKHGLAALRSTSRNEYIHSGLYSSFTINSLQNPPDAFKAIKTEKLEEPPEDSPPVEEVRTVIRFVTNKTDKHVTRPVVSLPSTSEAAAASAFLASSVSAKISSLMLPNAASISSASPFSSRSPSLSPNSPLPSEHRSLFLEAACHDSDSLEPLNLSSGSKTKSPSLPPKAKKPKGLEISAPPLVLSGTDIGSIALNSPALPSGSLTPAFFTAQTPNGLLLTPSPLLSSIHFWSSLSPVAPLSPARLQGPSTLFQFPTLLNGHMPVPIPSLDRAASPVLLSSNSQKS
To be noted: protein: recombinant; tags: N-terminal GST; dsDNA, one strand shown. Put shortly:
as §1

The target in another assay is T7, FEV (Homo sapiens, UniProt Q99581 1-238).
T7 sequence: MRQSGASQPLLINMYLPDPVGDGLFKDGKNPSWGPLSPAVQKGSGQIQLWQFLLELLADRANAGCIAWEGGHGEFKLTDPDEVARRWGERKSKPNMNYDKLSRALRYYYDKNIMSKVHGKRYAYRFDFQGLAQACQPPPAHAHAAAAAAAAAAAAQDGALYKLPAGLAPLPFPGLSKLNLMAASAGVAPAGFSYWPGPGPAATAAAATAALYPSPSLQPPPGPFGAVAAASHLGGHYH
To be noted: protein: recombinant; tags: N-terminal GST; dsDNA, one strand shown. In short, it runs like this: as §1

In a further assay the target is ETV5 (Homo sapiens, UniProt P41161 1-510). To be noted: protein: recombinant; tags: N-terminal GST; dsDNA, one strand shown. In short, it runs like this:
as §1

Another assay has as its target HSF1 (Homo sapiens, UniProt Q00613 1-529). Particulars: protein: recombinant; tags: N-terminal GST; chain copies: 3; dsDNA, one strand shown. Put shortly: as §1
For another assay, the target named is T8, SPIC (Homo sapiens, UniProt Q8N5J4 1-248).
T8 sequence: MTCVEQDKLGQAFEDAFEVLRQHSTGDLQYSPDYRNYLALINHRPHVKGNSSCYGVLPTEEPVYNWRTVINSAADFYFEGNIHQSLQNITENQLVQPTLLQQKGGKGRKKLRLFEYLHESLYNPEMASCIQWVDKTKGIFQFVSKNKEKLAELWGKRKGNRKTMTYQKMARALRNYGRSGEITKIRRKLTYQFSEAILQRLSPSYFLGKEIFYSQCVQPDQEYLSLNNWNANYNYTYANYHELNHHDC
Particulars: protein: recombinant; tags: N-terminal GST; dsDNA, one strand shown. Put shortly:
as §1

In another assay the target is ELF4 (Homo sapiens, UniProt Q99607 1-663). Particulars: protein: recombinant; tags: N-terminal GST; dsDNA, one strand shown. Put shortly: as §1
ELF4, sequence (Q99607 whole entry): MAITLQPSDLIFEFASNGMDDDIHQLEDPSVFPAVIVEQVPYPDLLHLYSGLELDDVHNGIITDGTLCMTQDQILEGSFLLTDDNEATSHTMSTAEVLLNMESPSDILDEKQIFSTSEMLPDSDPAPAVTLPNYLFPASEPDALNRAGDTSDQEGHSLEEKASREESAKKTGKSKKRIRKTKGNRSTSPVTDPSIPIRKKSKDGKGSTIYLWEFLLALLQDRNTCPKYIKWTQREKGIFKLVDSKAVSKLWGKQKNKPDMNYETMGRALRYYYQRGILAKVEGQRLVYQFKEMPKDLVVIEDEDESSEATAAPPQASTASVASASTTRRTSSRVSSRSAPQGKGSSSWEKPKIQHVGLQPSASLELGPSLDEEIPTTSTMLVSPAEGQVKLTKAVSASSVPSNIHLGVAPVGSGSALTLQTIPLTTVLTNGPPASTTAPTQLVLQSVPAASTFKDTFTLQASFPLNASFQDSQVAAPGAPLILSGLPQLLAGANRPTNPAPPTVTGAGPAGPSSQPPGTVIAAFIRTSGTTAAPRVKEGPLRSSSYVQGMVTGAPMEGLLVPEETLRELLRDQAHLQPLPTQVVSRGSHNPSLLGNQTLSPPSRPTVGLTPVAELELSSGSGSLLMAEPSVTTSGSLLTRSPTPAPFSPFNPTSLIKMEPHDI
The target in the next assay is T9, ELK4 (Homo sapiens, UniProt P28324-2 1-405).
T9 sequence: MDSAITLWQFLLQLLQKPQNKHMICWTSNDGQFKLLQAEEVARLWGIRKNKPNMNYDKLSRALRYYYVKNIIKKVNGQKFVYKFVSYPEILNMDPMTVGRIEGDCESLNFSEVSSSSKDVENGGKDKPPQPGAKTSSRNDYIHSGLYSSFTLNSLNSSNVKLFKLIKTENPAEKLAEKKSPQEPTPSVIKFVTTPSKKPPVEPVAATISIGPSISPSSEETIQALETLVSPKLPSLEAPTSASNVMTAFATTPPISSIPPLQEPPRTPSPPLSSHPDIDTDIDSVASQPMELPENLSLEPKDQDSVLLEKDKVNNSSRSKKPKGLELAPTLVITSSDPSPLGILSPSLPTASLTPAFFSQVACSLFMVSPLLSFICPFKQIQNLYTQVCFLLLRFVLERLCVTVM
To be noted: protein: recombinant; tags: N-terminal GST; dsDNA, one strand shown. Put shortly:
as §1

The target of the next assay is T10, ETV2 (Homo sapiens, UniProt O00321 1-342).
T10 sequence: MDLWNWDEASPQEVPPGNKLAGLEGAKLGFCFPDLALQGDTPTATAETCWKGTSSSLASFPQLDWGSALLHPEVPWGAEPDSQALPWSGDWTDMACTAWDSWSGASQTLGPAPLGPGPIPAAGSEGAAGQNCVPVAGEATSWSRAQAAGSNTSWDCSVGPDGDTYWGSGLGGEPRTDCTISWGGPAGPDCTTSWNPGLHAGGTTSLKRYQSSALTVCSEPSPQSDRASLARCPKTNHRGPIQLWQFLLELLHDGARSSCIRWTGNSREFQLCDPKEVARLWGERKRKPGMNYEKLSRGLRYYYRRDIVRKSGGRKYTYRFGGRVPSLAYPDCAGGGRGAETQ
Particulars: protein: recombinant; tags: N-terminal GST; dsDNA, one strand shown. In short, it runs like this: as §1

A further assay deals with CRX (Homo sapiens, UniProt O43186 1-299). To be noted: protein: recombinant; tags: N-terminal GST; dsDNA, one strand shown. Put shortly:
as §1

A further assay addresses ETV1 (Homo sapiens, UniProt P50549 1-477). Particulars: protein: recombinant; tags: N-terminal GST; dsDNA, one strand shown. In short, it runs like this: as §1

ELF1, sequence (P32519 whole entry): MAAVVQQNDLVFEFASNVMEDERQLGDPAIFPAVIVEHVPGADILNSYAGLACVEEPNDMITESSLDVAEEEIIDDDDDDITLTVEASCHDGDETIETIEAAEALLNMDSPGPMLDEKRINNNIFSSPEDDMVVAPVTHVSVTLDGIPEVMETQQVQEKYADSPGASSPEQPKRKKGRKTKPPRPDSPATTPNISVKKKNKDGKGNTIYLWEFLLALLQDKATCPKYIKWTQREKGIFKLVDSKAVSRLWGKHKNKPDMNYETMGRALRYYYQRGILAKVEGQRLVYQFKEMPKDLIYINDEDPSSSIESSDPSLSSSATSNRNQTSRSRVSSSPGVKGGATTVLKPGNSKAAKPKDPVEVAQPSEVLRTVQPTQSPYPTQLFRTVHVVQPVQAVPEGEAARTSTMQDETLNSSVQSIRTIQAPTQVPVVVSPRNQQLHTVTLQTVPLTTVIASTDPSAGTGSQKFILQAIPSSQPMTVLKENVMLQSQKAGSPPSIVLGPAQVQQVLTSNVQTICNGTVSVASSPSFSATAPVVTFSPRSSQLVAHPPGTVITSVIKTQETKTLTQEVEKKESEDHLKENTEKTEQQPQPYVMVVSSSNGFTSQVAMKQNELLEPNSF
CRX, sequence (O43186 whole entry): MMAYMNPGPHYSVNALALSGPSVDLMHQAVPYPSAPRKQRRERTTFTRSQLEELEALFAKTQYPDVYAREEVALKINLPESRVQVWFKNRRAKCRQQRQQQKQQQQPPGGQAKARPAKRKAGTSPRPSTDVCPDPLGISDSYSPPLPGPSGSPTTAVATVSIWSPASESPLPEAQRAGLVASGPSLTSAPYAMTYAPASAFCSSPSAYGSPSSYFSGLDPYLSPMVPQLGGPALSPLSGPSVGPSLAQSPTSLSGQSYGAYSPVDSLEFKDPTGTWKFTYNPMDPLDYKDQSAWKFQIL
ETV5, sequence (P41161 whole entry): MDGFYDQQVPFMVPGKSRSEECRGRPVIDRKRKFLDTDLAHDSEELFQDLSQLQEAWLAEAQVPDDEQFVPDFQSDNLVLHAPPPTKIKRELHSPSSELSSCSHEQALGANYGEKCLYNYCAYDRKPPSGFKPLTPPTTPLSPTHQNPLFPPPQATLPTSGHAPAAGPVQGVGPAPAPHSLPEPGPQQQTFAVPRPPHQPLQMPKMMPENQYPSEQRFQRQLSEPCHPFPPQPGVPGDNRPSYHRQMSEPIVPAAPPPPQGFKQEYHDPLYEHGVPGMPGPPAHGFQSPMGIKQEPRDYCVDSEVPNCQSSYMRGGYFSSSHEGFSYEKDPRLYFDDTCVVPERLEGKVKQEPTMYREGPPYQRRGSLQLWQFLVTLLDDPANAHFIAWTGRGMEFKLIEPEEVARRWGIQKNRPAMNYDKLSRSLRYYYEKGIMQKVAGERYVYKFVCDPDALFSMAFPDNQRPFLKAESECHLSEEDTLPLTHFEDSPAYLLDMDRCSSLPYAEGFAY
HSF1, sequence (Q00613 whole entry): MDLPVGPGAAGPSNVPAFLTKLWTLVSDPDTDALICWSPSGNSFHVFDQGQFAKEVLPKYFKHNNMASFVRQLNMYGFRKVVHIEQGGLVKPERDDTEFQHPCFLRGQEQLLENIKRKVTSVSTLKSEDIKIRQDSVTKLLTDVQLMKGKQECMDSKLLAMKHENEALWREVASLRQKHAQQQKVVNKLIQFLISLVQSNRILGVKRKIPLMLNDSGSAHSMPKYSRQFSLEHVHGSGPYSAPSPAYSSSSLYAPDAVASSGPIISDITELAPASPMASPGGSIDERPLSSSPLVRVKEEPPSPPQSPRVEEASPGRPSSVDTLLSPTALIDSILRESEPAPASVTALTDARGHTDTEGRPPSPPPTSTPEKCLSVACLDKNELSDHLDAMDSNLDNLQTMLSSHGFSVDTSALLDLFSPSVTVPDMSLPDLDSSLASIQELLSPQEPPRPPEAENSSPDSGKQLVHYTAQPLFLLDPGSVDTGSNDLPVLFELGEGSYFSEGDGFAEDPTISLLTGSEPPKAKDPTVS
SPIB, sequence (Q01892 whole entry): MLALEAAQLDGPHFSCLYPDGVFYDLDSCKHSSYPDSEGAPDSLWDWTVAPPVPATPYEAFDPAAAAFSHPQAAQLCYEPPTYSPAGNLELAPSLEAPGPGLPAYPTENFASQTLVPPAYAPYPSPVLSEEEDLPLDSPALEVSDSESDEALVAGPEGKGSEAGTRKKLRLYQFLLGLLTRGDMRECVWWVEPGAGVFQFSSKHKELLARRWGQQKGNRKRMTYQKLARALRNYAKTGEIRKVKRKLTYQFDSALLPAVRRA
ETV1, sequence (P50549 whole entry): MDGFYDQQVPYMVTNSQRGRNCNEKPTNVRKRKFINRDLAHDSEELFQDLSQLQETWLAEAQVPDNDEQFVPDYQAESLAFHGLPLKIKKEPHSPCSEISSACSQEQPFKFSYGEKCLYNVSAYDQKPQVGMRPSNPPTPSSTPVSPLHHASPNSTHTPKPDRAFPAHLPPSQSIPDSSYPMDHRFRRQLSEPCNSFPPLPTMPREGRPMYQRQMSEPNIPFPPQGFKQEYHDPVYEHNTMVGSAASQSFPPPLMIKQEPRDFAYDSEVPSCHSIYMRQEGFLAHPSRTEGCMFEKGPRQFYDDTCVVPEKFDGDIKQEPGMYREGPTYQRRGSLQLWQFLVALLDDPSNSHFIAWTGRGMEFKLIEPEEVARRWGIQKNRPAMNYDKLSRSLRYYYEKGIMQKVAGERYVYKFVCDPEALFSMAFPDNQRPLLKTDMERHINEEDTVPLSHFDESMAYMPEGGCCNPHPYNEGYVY

Turning to TGATTT, the binding signal with FLI1 is 1.29 fold enrichment (6-mer frequency, TF over GST control); with ELK1 it was 1.2 fold enrichment (6-mer frequency, TF over GST control); with GABPA, 1.33 fold enrichment (6-mer frequency, TF over GST control); with ERG it was 1.35 fold enrichment (6-mer frequency, TF over GST control); in the assay with ELF1, 1.23 fold enrichment (6-mer frequency, TF over GST control); with EHF, 1.18 fold enrichment (6-mer frequency, TF over GST control). Also, the binding signal with SPI1 was 1.21 fold enrichment (6-mer frequency, TF over GST control); with SPIB, 1.23 fold enrichment (6-mer frequency, TF over GST control); with ELK3 it was 1.11 fold enrichment (6-mer frequency, TF over GST control); with FEV, 1.26 fold enrichment (6-mer frequency, TF over GST control); in the assay with ETV5, 1.27 fold enrichment (6-mer frequency, TF over GST control); with HSF1 it was 1.27 fold enrichment (6-mer frequency, TF over GST control). The binding signal with SPIC is 1.39 fold enrichment (6-mer frequency, TF over GST control); with ELF4, 1.23 fold enrichment (6-mer frequency, TF over GST control); with ELK4, 1.2 fold enrichment (6-mer frequency, TF over GST control); in the assay with ETV2, 1.29 fold enrichment (6-mer frequency, TF over GST control); with CRX it was 1.35 fold enrichment (6-mer frequency, TF over GST control); with ETV1 it was 1.31 fold enrichment (6-mer frequency, TF over GST control).

For the origin of these results see PMC7862700, “An all-to-all approach to the identification of sequence-specific readers for epigenetic DNA modifications on cytosine”.
